# Test results taken from the supplement of paper PMC8728848.
# This excerpt belongs to a sample that is enriched for the strongest signals.
# Key:
# Experiment in all cases: glycan array binding signal (z-score within array); higher = stronger binding
# Conditions in all cases: glycan notation: IUPAC condensed, linker removed
# [1] = target: GlcNAc(b1-3)GalNAc
# Procedure, shortened: (§1)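 The Consortium for Functional Glycomics database supplied 3228 glycan arrays, of which those lacking an available protein sequence were dropped. The binding signal, a within-array Z-score, was averaged across arrays of the same protein sequence and across linkers. Negative scores can be read as non-binding.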
# [2] = target: GlcNAc(b1-4)GlcNAc(b1-4)GlcNAc(b1-4)GlcNAc(b1-4)GlcNAc(b1-4)GlcNAc
# Procedure, shortened: as §1
# [3] = target: GlcNAc(b1-4)[GlcNAc(b1-6)]GalNAc
# Procedure, shortened: as §1
# [4] = target: Man(a1-3)[Man(a1-6)]Man(b1-4)GlcNAc(b1-4)GlcNAc
# Procedure, shortened: as §1
# [5] = target: Man(a1-6)Man
# Procedure, shortened: as §1
# [6] = target: Neu5Ac(a2-3)Gal(b1-3)GlcNAc6S
# Procedure, shortened: as §1
# [7] = target: Neu5Ac(a2-3)Gal(b1-3)[Fuc(a1-4)]GlcNAc(b1-3)Gal(b1-4)[Fuc(a1-3)]GlcNAc
# Procedure, shortened: as §1
# [8] = target: Neu5Ac(a2-3)Gal(b1-3)]Neu5Ac(a2-3)Gal(b1-4)]GlcNAc
# Procedure, shortened: as §1
# [9] = target: Neu5Ac(a2-3)Gal(b1-4)GlcNAc(b1-2)Man
# Procedure, shortened: as §1
# [10] = target: Neu5Ac(a2-3)Gal(b1-4)GlcNAc(b1-6)GalNAc
# Procedure, shortened: as §1
# [11] = target: Neu5Ac(a2-3)Gal(b1-4)GlcNAc(b1-6)[Gal(b1-3)]GalNAc
# Procedure, shortened: as §1
# [12] = target: Neu5Ac(a2-3)Gal(b1-4)GlcNAc6S
# Procedure, shortened: as §1
# [13] = target: Neu5Ac(a2-3)[Neu5Ac(a2-6)]GalNAc
# Procedure, shortened: as §1
# [14] = target: Neu5Ac(a2-6)Gal
# Procedure, shortened: as §1
# [15] = target: Neu5Ac(a2-6)Gal(b1-4)GlcNAc(b1-2)Man(a1-6)Man(b1-4)GlcNAc(b1-4)GlcNAc
# Procedure, shortened: as §1
# [16] = target: Neu5Ac(b2-6)GalNAc
# Procedure, shortened: as §1
# [17] = target: Fuc(a1-2)Gal(b1-3)GalNAc
# Procedure, shortened: as §1
# [18] = target: Fuc(a1-2)Gal(b1-3)GalNAc(a1-3)[Fuc(a1-2)]Gal(b1-4)Glc
# Procedure, shortened: as §1
# [19] = target: Fuc(a1-2)Gal(b1-3)GalNAc(a1-3)[Fuc(a1-2)]Gal(b1-4)GlcNAc
# Procedure, shortened: as §1
# [20] = target: Fuc(a1-2)Gal(b1-3)[Fuc(a1-4)]GlcNAc(b1-3)[Fuc(a1-3)[Gal(b1-4)]GlcNAc(b1-6)]Gal(b1-4)Glc
# Procedure, shortened: as §1
# [21] = target: Fuc(a1-2)Gal(b1-4)GlcNAc(b1-3)GalNAc
# Procedure, shortened: as §1
# [22] = target: Fuc(a1-2)Gal(b1-4)GlcNAc6S
# Procedure, shortened: as §1
# [23] = target: Fuc(a1-2)Gal(b1-4)[Fuc(a1-3)]GlcNAc(b1-3)Gal(b1-4)[Fuc(a1-3)]GlcNAc
# Procedure, shortened: as §1
# [24] = target: Fuc(a1-2)[Gal(a1-3)]Gal(b1-4)Glc
# Procedure, shortened: as §1
# [25] = target: Fuc(a1-2)[Gal(a1-4)]Gal(b1-4)GlcNAc
# Procedure, shortened: as §1
# [26] = target: Fuc(a1-2)[GalNAc(b1-3)]Gal
# Procedure, shortened: as §1
# [27] = target: Fuc(a1-3)[Gal(b1-4)]GlcNAc(b1-3)GalNAc
# Procedure, shortened: as §1
# [28] = target: Fuc(a1-3)[Gal(b1-4)]GlcNAc(b1-6)[Gal(b1-3)GlcNAc(b1-3)]Gal(b1-4)Glc
# Procedure, shortened: as §1
# [29] = target: Fuc(a1-3)[GalNAc(b1-4)]GlcNAc
# Procedure, shortened: as §1
# [30] = target: Gal(a1-4)Gal(b1-3)GlcNAc(b1-2)Man(a1-3)[Gal(a1-4)Gal(b1-3)GlcNAc(b1-2)Man(a1-6)]Man(b1-4)GlcNAc(b1-4)GlcNAc
# Procedure, shortened: as §1
# [31] = target: Gal(b1-3)Gal(b1-4)GlcNAc(b1-2)Man(a1-3)[Gal(b1-3)Gal(b1-4)GlcNAc(b1-2)Man(a1-6)]Man(b1-4)GlcNAc(b1-4)GlcNAc
# Procedure, shortened: as §1
# [32] = target: Gal(b1-3)GlcNAc(b1-2)Man(a1-3)[Gal(b1-3)GlcNAc(b1-2)Man(a1-6)]Man(b1-4)GlcNAc(b1-4)GlcNAc
# Procedure, shortened: as §1
# [33] = target: Gal(b1-4)GlcNAc(b1-2)Man(a1-3)[Gal(b1-4)GlcNAc(b1-2)][GlcNAc(b1-4)]Man(b1-4)GlcNAc(b1-4)GlcNAc
# Procedure, shortened: as §1
# [34] = target: Gal(b1-4)GlcNAc(b1-2)Man(a1-3)[GlcNAc(b1-2)Man(a1-6)]Man(b1-4)GlcNAc(b1-4)GlcNAc
# Procedure, shortened: as §1
# [35] = target: Gal(b1-4)GlcNAc(b1-2)Man(a1-6)[Man(a1-3)]Man(b1-4)GlcNAc(b1-4)GlcNAc
# Procedure, shortened: as §1
# [36] = target: Gal(b1-4)GlcNAc(b1-2)[Gal(b1-4)GlcNAc(b1-6)]Man(a1-6)[Gal(b1-4)GlcNAc(b1-2)Man(a1-3)]Man(b1-4)GlcNAc(b1-4)[Fuc(a1-6)]GlcNAc
# Procedure, shortened: as §1
# [37] = target: Gal(b1-4)GlcNAc(b1-6)GalNAc
# Procedure, shortened: as §1
# [38] = target: Gal3S(b1-4)[Fuc(a1-3)]Glc6S
# Procedure, shortened: as §1
# [39] = target: GalNAc3S(b1-4)GlcNAc
# Procedure, shortened: as §1
# [40] = target: Glc(b1-4)Glc
# Procedure, shortened: as §1
# [41] = target: GlcNAc(b1-2)Man(a1-3)[GlcNAc(b1-2)Man(a1-6)]Man(b1-4)GlcNAc(b1-4)GlcNAc
# Procedure, shortened: as §1
# [42] = target: GlcNAc(b1-3)[GlcNAc(b1-6)]GalNAc
# Procedure, shortened: as §1
# [43] = target: Kdn(a2-3)Gal(b1-4)Glc
# Procedure, shortened: as §1
# [44] = target: Man(a1-2)Man(a1-3)[Man(a1-2)Man(a1-6)]Man(a1-6)[Man(a1-2)Man(a1-2)Man(a1-3)]Man
# Procedure, shortened: as §1
# [45] = target: Man(a1-2)Man(a1-6)[Man(a1-3)]Man(a1-6)[Man(a1-2)Man(a1-2)Man(a1-3)]Man
# Procedure, shortened: as §1
# [46] = target: Man(a1-3)[Man(a1-6)]Man(a1-6)[Man(a1-2)Man(a1-3)]Man(b1-4)GlcNAc(b1-4)GlcNAc
# Procedure, shortened: as §1
binder,measurement,setting,value
Si Bti9 1b-V5-his (Solanum lycopersicum) (protein) MQCNRGCDLALASFYVWRGSNLTLISEMFSTSIADIVSYNNRDNIPNQDSVIAGTRINIPFRCDCLNDGEVLGHAFPYRVKSGDTYDLVARNYSDLTTAQWMMKFNSYPENNIPNTVNLSVVVNCSCGNSDVSKDFGLFVTYPVRAEDNLTSVASAANVSEDIIRRYNPAAVSILDIGQGIIYIPGRDRNGNFPPLPTSTDGLSGGAKKGGRADPAFLYKVVINSKLEGKPIPNPLLGLDSTRTGHHHHHH,glycan array binding signal (z-score),[1],-0.322
same,glycan array binding signal (z-score),[2],-0.156
same,glycan array binding signal (z-score),[3],5.97
same,glycan array binding signal (z-score),[4],-0.362
same,glycan array binding signal (z-score),[5],5.02
same,glycan array binding signal (z-score),[6],0.024
same,glycan array binding signal (z-score),[7],-0.294
same,glycan array binding signal (z-score),[8],-0.311
same,glycan array binding signal (z-score),[9],0.768
same,glycan array binding signal (z-score),[10],-0.254
same,glycan array binding signal (z-score),[11],-0.108
same,glycan array binding signal (z-score),[12],10.6
same,glycan array binding signal (z-score),[13],-0.269
same,glycan array binding signal (z-score),[14],3.19
same,glycan array binding signal (z-score),[15],-0.285
same,glycan array binding signal (z-score),[16],-0.242
SalT (Orysata sativa) (protein) MTLVKIGLWGGNGGSAQDISVPPKKLLGVTIYSSDAIRSIAFNYIGVDGQEYAIGPWGGGEGTSTEIKLGSSEHIKEISGTHGPVYDLADIVTYLKIVTSANNTYEAGVPNGKEFSIPLQDSGHVVGFFGRSGTLIDAIGIYVHPILEQKLISEEDLNSAVDHHHHHH,glycan array binding signal (z-score),[17],-0.283
same,glycan array binding signal (z-score),[18],-0.306
same,glycan array binding signal (z-score),[19],-0.31
same,glycan array binding signal (z-score),[20],-0.307
same,glycan array binding signal (z-score),[21],-0.307
same,glycan array binding signal (z-score),[22],-0.308
same,glycan array binding signal (z-score),[23],-0.308
same,glycan array binding signal (z-score),[24],-0.308
same,glycan array binding signal (z-score),[25],-0.309
same,glycan array binding signal (z-score),[26],-0.31
same,glycan array binding signal (z-score),[27],-0.301
same,glycan array binding signal (z-score),[28],-0.31
same,glycan array binding signal (z-score),[29],-0.306
same,glycan array binding signal (z-score),[30],3.59
same,glycan array binding signal (z-score),[31],3.71
same,glycan array binding signal (z-score),[32],3.69
same,glycan array binding signal (z-score),[33],0.03
same,glycan array binding signal (z-score),[34],2.65
same,glycan array binding signal (z-score),[35],4.64
same,glycan array binding signal (z-score),[36],0.799
same,glycan array binding signal (z-score),[37],-0.307
same,glycan array binding signal (z-score),[38],-0.3
same,glycan array binding signal (z-score),[39],-0.306
same,glycan array binding signal (z-score),[40],-0.309
same,glycan array binding signal (z-score),[41],4.06
same,glycan array binding signal (z-score),[42],-0.309
same,glycan array binding signal (z-score),[43],-0.306
same,glycan array binding signal (z-score),[44],-0.304
same,glycan array binding signal (z-score),[45],-0.282
same,glycan array binding signal (z-score),[46],5.46
